Assay results as given in PubChem BioAssay (NCI).
The panel holds about 83,000 compounds, 20% with a hit somewhere; the sample as a whole holds those more often.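 Values shown are percent growth following 48 h exposure of cells in 96-well plates to a single concentration of compound; below 10 was considered active.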 Activity calls are given as the source filed them.

What was measured:
Assay in all cases: NCI-60 one-dose screen, 48 h (100 = growth as untreated, 0 = no growth, -100 = all killed)
[1] = system: NCI-H23 lung; conditions: 10 µM unless noted
[2] = system: NCI-H226 lung; conditions: 10 µM unless noted
[3] = system: NCI-H322M lung; conditions: 10 µM unless noted
[4] = system: HOP-62 NSCLC; conditions: 10 µM unless noted
[5] = system: NCI-H460 lung; conditions: 10 µM unless noted
[6] = system: HOP-92 NSCLC; conditions: 10 µM
[7] = system: A549/ATCC NSCLC; conditions: 10 µM unless noted
[8] = system: 786-0 renal; conditions: 10 µM unless noted
[9] = system: COLO 205 colon; conditions: 10 µM unless noted
[10] = system: DU-145 prostate; conditions: 10 µM unless noted
[11] = system: K-562 leukemia; conditions: 10 µM unless noted
[12] = system: MALME-3M melanoma; conditions: 10 µM unless noted
[13] = system: MDA-MB-231 breast; conditions: 10 µM unless noted
[14] = system: RXF 393 renal; conditions: 10 µM unless noted
[15] = system: SF-268 CNS; conditions: 10 µM unless noted
[16] = system: SF-295 CNS; conditions: 10 µM unless noted
[17] = system: SF-539 CNS; conditions: 10 µM unless noted
[18] = system: UACC-257 melanoma; conditions: 10 µM unless noted
[19] = system: M14 melanoma; conditions: 10 µM unless noted
[20] = system: NCI-H522 lung; conditions: 10 µM unless noted

Measured: growth

CS(=O)(=O)Nc1cc(-c2ccc3ncc(C#N)c(NCc4ccccc4)c3c2)cnc1Cl
active: [1] 0.346% | [2] -9.59% | [4] 2.7% | [5] 3.01% | [6] -16.8% | [7] 7.72% | [8] 0.0627% | [9] 6.54% | [10] 8.12% | [11] 9.74% | [12] -38.7% | [13] -51.8% | [14] -46.6% | [15] -4.76% | [16] -32.3% | [17] -42.6% | [18] 1.36% | [19] -9.52%
inactive: [3] 16.5%

CNC(=O)c1c(NC(=O)c2ccccc2C(F)(F)F)sc2c1CCC(=O)C2
active: [6] 1.45% | [20] 3.39%
inactive: [1] 13.9% | [2] 64.2% | [3] 105% | [4] 98.6% | [5] 57.4% | [8] 39.6% | [9] 16.2% | [10] 99.9% | [11] 12.9% | [12] 54% | [13] 26.5% | [15] 33.2% | [16] 82.2% | [17] 14.5% | [18] 72.4%

COc1cccc(O)c1/C=C(/C)c1ccc2c(OC)cccc2[o+]1
inactive: [1] 103% | [2] 105% | [3] 103% | [4] 92.5% | [5] 109% | [6] 104% | [20] 98.5% | [8] 101% | [9] 117% | [10] 111% | [11] 95.6% | [12] 96.8% | [13] 101% | [15] 100% | [16] 99.1% | [17] 93.2% | [18] 118%

Cc1c(F)cc(C(N)=O)cc1NCC(=O)Nc1ccc([N+](=O)[O-])cc1
inactive: [1] 89.2% | [2] 82.2% | [3] 99.4% | [4] 70.6% | [5] 99% | [6] 75.8% | [7] 87.7% | [8] 87.5% | [9] 105% | [10] 86.7% | [11] 101% | [12] 109% | [13] 89.8% | [14] 45.5% | [15] 81.2% | [16] 93.6% | [17] 95.1% | [18] 102% | [19] 99.1%

CCCCCc1ccc(S(=O)(=O)Nc2cccc(-c3csc(NC(=O)CCCCCN4CCN(C)CC4)n3)c2)cc1
active: [5] -29.6% | [9] -34.3% | [11] -35.7% | [12] -67.4% | [18] 0.162%
inactive: [1] 75.7% | [2] 88.2% | [3] 84.1% | [4] 79.4% | [6] 29.8% | [20] 64.3% | [8] 44.4% | [10] 63.5% | [13] 42.9% | [15] 67.5% | [16] 85.8% | [17] 63%

COc1ccc(C2c3sc4c(C)cccc4c3Oc3nc(CC(=O)Nc4ccccc4)[nH]c(=O)c32)cc1 (stereo not drawn)
inactive: [1] 62.2% | [2] 65.8% | [3] 95.4% | [4] 60.5% | [5] 87.1% | [6] 59.1% | [7] 93.7% | [8] 95.3% | [9] 106% | [10] 83.7% | [11] 52.1% | [12] 98% | [13] 69.8% | [15] 77.4% | [16] 83.1% | [17] 86.9% | [18] 94.9% | [19] 89%
active: [14] 8.26%

COc1cc(-c2nn(C(C)(C)C)cc2-c2ccnc(NCCCNS(=O)(=O)c3ccc(F)cc3)n2)ccc1Cl
active: [14] 8.65%
inactive: [1] 82.3% | [2] 72% | [3] 87.4% | [4] 71.9% | [5] 84.2% | [6] 70.4% | [7] 50.2% | [8] 76.3% | [9] 96.1% | [10] 74.1% | [11] 40.2% | [12] 86.1% | [13] 60.1% | [15] 58% | [16] 80.5% | [17] 91.2% | [18] 93.3% | [19] 93.3%

CC1(C)[C@@H](O)CC[C@]2(C)[C@H]3CC[C@@H]4[C@H]5[C@H](C(=O)/C=C\c6ccccn6)CC[C@]5(O)CC[C@@]4(C)[C@]3(C)CC[C@@H]12
active: [11] 7.45% | [14] -16.2%
inactive: [1] 31.7% | [2] 16.3% | [3] 84.3% | [4] 73.6% | [5] 15.6% | [6] 60.9% | [7] 49.7% | [8] 32.7% | [9] 67.7% | [10] 33.4% | [12] 56.4% | [13] 33.5% | [15] 56.5% | [16] 73.6% | [17] 25.7% | [18] 61.9% | [19] 52.9%

CC(C)(O)c1cncc(-c2ccc3ncnc(NCc4ccccc4)c3c2)c1
active: [14] -7.38%
inactive: [1] 71.1% | [2] 74.8% | [3] 102% | [4] 66% | [5] 97.6% | [6] 72.3% | [7] 85% | [8] 76.3% | [9] 113% | [10] 62.7% | [11] 103% | [12] 101% | [13] 72.9% | [15] 65% | [16] 85% | [17] 85.3% | [18] 95.5% | [19] 105%

N#Cc1c(-c2cccs2)cc(-c2cnccn2)nc1SCC(=O)c1ccc(F)cc1
inactive: [1] 90.6% | [2] 89.3% | [3] 97.8% | [4] 76.4% | [5] 103% | [6] 76% | [7] 86.6% | [8] 88.6% | [9] 105% | [10] 79.5% | [11] 87.2% | [12] 101% | [13] 68.7% | [14] 62.2% | [15] 84.7% | [16] 93.6% | [17] 76.9% | [18] 109% | [19] 116%

Oc1[nH]c2ccccc2c1Nn1c(N=N/C=c2/ccc3c(c2)C=NN=3)n[nH]c1=S
inactive: [1] 89.6% | [2] 93.9% | [3] 107% | [4] 75.6% | [5] 110% | [6] 76.6% | [7] 99.9% | [8] 96.7% | [9] 30.9% | [10] 99.1% | [11] 101% | [12] 109% | [13] 75.6% | [14] 85.4% | [15] 96.9% | [16] 106% | [17] 94% | [18] 110% | [19] 106%

COc1ccccc1C(=O)Nc1cccc2c1C(=O)C(=O)C=C2
inactive: [1] 85.5% | [2] 99.9% | [3] 112% | [4] 94.8% | [5] 103% | [6] 113% | [7] 88.7% | [8] 92.2% | [9] 71.5% | [10] 93.6% | [11] 63.2% | [12] 95.4% | [13] 80.7% | [14] 62.4% | [15] 87% | [16] 98.8% | [17] 103% | [18] 106% | [19] 119%

CC(=O)C1=C(C)NC(NNC(N)=S)=NC1c1ccccc1 (stereo not drawn)
inactive: [1] 92.8% | [2] 99.7% | [3] 101% | [4] 71.8% | [5] 104% | [6] 78.4% | [7] 87.9% | [8] 83% | [9] 106% | [10] 90.9% | [11] 113% | [12] 110% | [13] 77% | [14] 45.5% | [15] 84.8% | [16] 102% | [17] 96.7% | [18] 104% | [19] 92.9%

C=C(C)[C@@H]1CC[C@]2(COCCCNCCC#N)CC[C@]3(C)[C@H](CC[C@@H]4[C@@]5(C)CC[C@H](OCCCNCCC#N)C(C)(C)[C@@H]5CC[C@]43C)[C@@H]12
inactive: [1] 33.4% | [2] 48.8% | [3] 105% | [4] 75.6% | [5] 41.8% | [6] 49.7% | [7] 59.2% | [8] 59.8% | [9] 61.8% | [10] 65% | [12] 72.4% | [13] 54.8% | [15] 55.6% | [16] 55.9% | [17] 67.5% | [18] 61.5% | [19] 75.3%
active: [11] 3.78% | [14] -9.12%

C/C(=N\O)[C@H]1C[C@]23CC[C@]4(C)[C@H](CC[C@@H]5[C@@]6(C)CC/C(=N/O)C(C)(C)[C@@H]6CC[C@]54C)[C@H]2[C@H](C)C1(C)OC3
inactive: [1] 96.5% | [2] 91.9% | [3] 114% | [4] 88.5% | [5] 106% | [6] 106% | [7] 94.7% | [8] 92.1% | [9] 116% | [10] 94.4% | [11] 101% | [12] 106% | [13] 99% | [14] 58.1% | [15] 89.4% | [16] 101% | [17] 103% | [18] 110% | [19] 105%

COc1ccc(/C(N)=N/C(N)=N/c2nc3ccccc3s2)cc1
inactive: [1] 67.8% | [2] 77.8% | [3] 98.4% | [4] 24.5% | [5] 82.5% | [6] 85.5% | [7] 33.1% | [8] 79% | [9] 103% | [10] 81% | [11] 32.9% | [12] 94.4% | [13] 76% | [14] 65.7% | [15] 78.9% | [16] 52% | [17] 90.5% | [18] 98.5% | [19] 81.4%
